In the library only some 4.9% were active in any assay of this set; here they are far more common.
OTUD3 inh = blocks human OTUD3 ubiquitin-rhodamine cleavage. Q5T2D3. purified OTUD3, Ub-rhodamine fluorescence, 2 h. inhibition, % at 25 µM. 0.7% of 47,000 active
USP8 inh = blocks human USP8 ubiquitin-rhodamine cleavage. 4.2% of 47,000 active. inhibition, % at 20 µM. AID 1645853. purified USP8, Ub-rhodamine cleavage fluorescence, 30 min. P40818
USP7 inh = blocks human USP7 ubiquitin-rhodamine cleavage; purified USP7, Ub-rhodamine cleavage fluorescence; inhibition, % at 20 µM; 0.3% of 47,000 active
Target sequence (Q93009 whole entry, looked up): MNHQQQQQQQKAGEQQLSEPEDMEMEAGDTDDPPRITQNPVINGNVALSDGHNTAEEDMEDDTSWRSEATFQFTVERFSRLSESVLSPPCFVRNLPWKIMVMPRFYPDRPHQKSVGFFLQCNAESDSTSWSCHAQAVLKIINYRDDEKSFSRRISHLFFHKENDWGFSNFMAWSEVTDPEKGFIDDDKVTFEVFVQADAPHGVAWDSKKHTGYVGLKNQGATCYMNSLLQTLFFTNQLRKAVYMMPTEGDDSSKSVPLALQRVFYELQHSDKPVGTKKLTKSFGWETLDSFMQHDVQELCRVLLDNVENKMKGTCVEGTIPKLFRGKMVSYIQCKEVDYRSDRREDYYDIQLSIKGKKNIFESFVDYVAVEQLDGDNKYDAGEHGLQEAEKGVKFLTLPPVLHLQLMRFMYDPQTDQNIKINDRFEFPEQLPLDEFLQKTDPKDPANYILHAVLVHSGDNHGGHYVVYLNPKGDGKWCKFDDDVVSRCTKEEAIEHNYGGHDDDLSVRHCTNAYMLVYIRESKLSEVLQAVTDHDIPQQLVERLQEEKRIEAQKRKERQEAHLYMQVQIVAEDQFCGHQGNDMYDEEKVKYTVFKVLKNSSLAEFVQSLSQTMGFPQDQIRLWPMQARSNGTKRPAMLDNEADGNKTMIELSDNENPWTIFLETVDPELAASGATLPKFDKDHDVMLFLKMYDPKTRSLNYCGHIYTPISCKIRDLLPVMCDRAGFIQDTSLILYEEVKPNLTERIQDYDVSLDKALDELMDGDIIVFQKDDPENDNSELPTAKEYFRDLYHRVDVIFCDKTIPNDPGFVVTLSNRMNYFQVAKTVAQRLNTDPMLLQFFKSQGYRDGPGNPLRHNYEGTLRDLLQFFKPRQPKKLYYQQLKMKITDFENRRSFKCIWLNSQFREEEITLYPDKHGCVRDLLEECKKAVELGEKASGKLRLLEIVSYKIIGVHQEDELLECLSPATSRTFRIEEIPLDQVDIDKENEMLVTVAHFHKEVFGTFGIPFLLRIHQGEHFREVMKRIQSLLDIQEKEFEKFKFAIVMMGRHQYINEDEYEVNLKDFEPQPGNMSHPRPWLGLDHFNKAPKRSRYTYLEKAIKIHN
USP10 inh = blocks human USP10 ubiquitin-rhodamine cleavage. 1.1% of 47,000 active. AID 1645856. Q14694. inhibition, % at 20 µM. purified USP10, Ub-rhodamine fluorescence, 60 min
UCHL1 block = inhibitors of human UCHL1 deubiquitinase. 0.2% of 47,000 active. P09936. purified UCHL1, Ub-rhodamine cleavage fluorescence. inhibition, % at 20 µM. AID 1645859
An asterisk follows results filed as active. Rule as the data show it: active = inhibition above about 30%; inactive = the rest.

SMILES	OTUD3 inh	USP8 inh	USP7 inh	USP10 inh	UCHL1 block
O=C(c1cc2cc(Cl)ccc2o1)N1CCC1	1	-4	-12	-1	0
CN1[C@@H](CCC(=O)N2CCC(O)CC2)CNC(=O)[C@@H]2[C@H]1CCN2Cc1cccc(OC(F)(F)F)c1	-13	35*	-22	-1	4
COc1ccc(-c2cc3nc(CCNC(=O)c4ccc(OC)s4)nn3cn2)cc1	-10	13	-5	17	0
COCCN1C[C@@]23CN(C(=O)c4cc(C)on4)C[C@@H](C[C@@H]2S1(=O)=O)O3	3	-24	0	2	0
Cc1ccc(-c2[nH]c3ccccc3c2C2c3ccccc3C(=O)N2CC(=O)O)cc1 (stereo unspecified)	-8	61*	-1	12	-2
COc1cc2c(cc1OC)-c1cc(Oc3ccc4cccnc4c3)nc(=O)n1CC2	-10	35*	-12	-10	-9
COc1ccc(C(=O)N(O)c2ccccc2)cc1	8	78*	-5	0	-2
Cc1ccc(S(=O)(=O)Nc2cccc(Cl)c2)cc1NC(=O)CCC(=O)c1ccc(Cl)cc1	0	7	-20	34*	3
COc1ccc(C2=NO[C@]3(C(=O)Nc4ccccc43)[C@H]2C(=O)c2ccco2)cc1OC	11	-116	5	1	3
CC(C)NC(=O)c1cc2c(nc1NCC1CC1)CCN(Cc1cccnc1)CC2	-105	-114	-22	-1	-23
O=C(CCCCCn1c(=O)c2sccc2n(CC(=O)c2ccc(F)cc2)c1=O)NCc1ccccc1Cl	4	45*	2	15	-5
Cc1cnc(NC(=O)c2cc3cc(Cl)ccc3o2)s1	7	46*	7	7	1
C=C(C)[C@@H]1CC[C@]2(C)[C@H](CC[C@@H]3[C@@H](C(C)(O)CCC=C(C)C)CC[C@]32C)[C@@]1(C)CCC(=O)O (stereo partly specified)	88*	91*	85*	93*	45*
O=C(Oc1ccccc1)C1CCN(C2=NS(=O)(=O)c3ccccc32)CC1	12	14	2	5	1
COc1ccccc1CNC(=O)CCCCn1c(=O)c2ccccc2n(CC(=O)Nc2ccc(C)cc2C)c1=O	19	46*	16	50*	3
Cn1cc(NC(=O)Nc2cccc3ccccc23)c2ccccc21	-11	89*	-5	-11	7
Cc1nc2ccccc2c(=O)n1-c1ccc(F)c(NC(=O)c2ccccc2F)c1	-12	0	-1	-2	0
c1ccc2c(-c3nnc(C4CC4)o3)nnc(NC3CCCCC3)c2c1	5	7	7	11	12
O=C(NCc1ccc2c(c1)OCO2)c1cc2c(s1)CCC2	22	79*	9	47*	38*
COC(=O)C(Cc1ccccc1)NC(=O)CSc1nc2ccc(Cl)cc2[nH]1 (stereo unspecified)	-13	43*	-18	-1	1
COc1ccccc1N1CCN(C(=O)CN(Cc2ccccc2Cl)S(=O)(=O)c2ccc(Cl)cc2)CC1	-25	-32	-8	-8	-5
CC(=O)c1cccc(NC(=O)c2cnc(NCc3ccccc3F)nc2C)c1	-9	-33	-16	4	-3
COC[C@H]1CCCN1C(=O)CC[C@H]1CNC(=O)[C@@H]2[C@@H](CCN2C2CCCCC2)N1C	0	25	-13	1	5
COc1ccc(Cl)cc1NC(=O)CSc1nnc(-c2ccoc2C)o1	0	-2	-139	1	3
COc1ccc(-c2cn3c(-c4ccccc4)c(-c4ccccc4)nc3n2CCc2ccccc2)cc1	3	73*	10	4	1
SMILES	OTUD3 inh	USP8 inh	USP7 inh	USP10 inh	UCHL1 block
Cc1ccc(NC(=O)c2cc(-c3cccnc3)n[nH]2)cc1F	29	99*	-2	26	12
O=C(c1ccccn1)N1CCC2(CC1)CC1(CO2)Nc2ccccc2-n2cccc21 (stereo unspecified)	-22	77*	-14	-7	15
COc1cccc2c1OCC(NS(=O)(=O)c1cc(C)ccc1C)C2 (stereo unspecified)	82*	5	-1	5	1
COc1ccc(NC(=O)N2CCn3cccc3C2c2ccccc2F)cc1 (stereo unspecified)	-33	-179	-7	-7	-5
Cn1c(C(=O)NCc2ccc(F)cc2)cc2sc(Cl)cc21	16	14	-22	10	8
N#Cc1c(-c2ccc(Cl)cc2)cc(-c2cccs2)nc1N	-1	17	-1	-1	-1
C[C@@H]1OC2=C(C(=O)c3cccc(O)c3C2=O)[C@H](O)[C@@H]1O	67*	63*	-116	49*	32*
COc1cc(O)cc2c1C(=O)OC(C)CCCCCCC2 (stereo unspecified)	6	9	24	38*	1
CCOc1ccc2[nH]c(=O)c(-c3nc4cc(C)ccn4c3NC(C)(C)C)cc2c1	-67	-51	-3	-5	-2
CN1[C@@H](CCC(=O)N2CCN(c3ccccn3)CC2)CNC(=O)[C@@H]2[C@H]1CCN2Cc1ccc(O)cc1	23	73*	-14	-2	17
c1cnc(N2CCCC3(COCCN(CC4CC4)C3)C2)cn1 (stereo unspecified)	-21	-6	-2	-2	-2
CCC1C(=O)NCCN1C(=O)/C=C/c1ccccc1 (stereo unspecified)	3	4	4	-1	0
COc1ccc(-n2c(-c3ccccc3)cn3c(-c4ccccc4)c(-c4ccccc4)nc23)cc1	27	80*	1	5	3
COc1ccccc1N=C1N=C(Nc2ccccc2OC)c2ccccc21	-8	-1	-4	-7	-3
Cc1cccc(-n2nnc3c(=O)n(CC(=O)Nc4ccc5c(c4)OCO5)cnc32)c1	6	31*	10	8	2
Cc1cc(C)c(NC(=O)CSc2nc3cn(C)nc3c(=O)n2CC2CC2)c(C)c1	-1	42*	5	13	0
CCc1ccccc1NC(=O)Cn1ncc2c(N3CCCC3)ncnc21	0	-74	0	1	1
COc1ccc(-c2cc(C(=O)NCCc3ccc(S(N)(=O)=O)cc3)c3ccccc3n2)cc1	-19	53*	13	29	0
Cc1nccn1-c1cc(N2CCOCC2)nc2ccnn12	-7	18	-2	-6	-3
CCOc1ccccc1NC(=O)c1cc(-c2ccncc2)n[nH]1	-7	0	4	1	-1
COCCn1ccc2nc(C)c(C(=O)Nc3ccc4c(c3)OCO4)cc2c1=O	0	75*	4	-2	9
COc1cc2c(c(OC)c1OC)-c1ccc(N3CCN(c4cccc(Cl)c4)CC3)c(=O)cc1[C@@H](NC(C)=O)CC2	-2	55*	8	-1	6
Nc1ccc2oc(-c3cccc(-c4nc5cc(N)ccc5o4)n3)nc2c1	40*	73*	30	37*	23

Bioassay records from PubChem.
